According to PubChem BioAssay (NCATS):
Results filed as inconclusive are left out. Active and inactive are the calls of the source. Calls follow the shape of the dose curve; as a rule, active = well fitted cell-killing curve with a large enough effect; inconclusive = small, poorly fitted or top-dose-only effect, or effect the other way; inactive = no such curve, though single readings can be large or run the other way.

Key:
[1] = Quantitative High-Throughput drug screen in 47 multiple myeloma cell lines against the NCATS MIPE library collection: MM1S_ATCC cell viability assay (AID 1918980); also: nearly all actives have a fitted effect of over 45% in size
Method in brief: (§1)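 Viability after 48 h drug exposure was measured as ATP-dependent luminescence. Cells, 500 per well, sat at 37 °C under 5% CO2; DMSO wells set 100%, media-only wells 0%.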

[2] = Quantitative High-Throughput drug screen in 47 multiple myeloma cell lines against the NCATS MIPE library collection: MM1R_ATCC cell viability assay (AID 1918981); also: nearly all actives have a fitted effect of over 35% in size
Method in brief: as §1

[3] = Quantitative High-Throughput drug screen in 47 multiple myeloma cell lines against the NCATS MIPE library collection: KMS28PE_JCRB cell viability assay (AID 1918983); also: nearly all actives have a fitted effect of over 35% in size
Method in brief: as §1

[4] = Quantitative High-Throughput drug screen in 47 multiple myeloma cell lines against the NCATS MIPE library collection: L363_DSMZ cell viability assay (AID 1918984); also: nearly all actives have a fitted effect of over 40% in size
Method in brief: as §1

[5] = Quantitative High-Throughput drug screen in 47 multiple myeloma cell lines against the NCATS MIPE library collection: KMS34_JCRB cell viability assay (AID 1918985); also: nearly all actives have a fitted effect of over 40% in size
Method in brief: as §1

[6] = Quantitative High-Throughput drug screen in 47 multiple myeloma cell lines against the NCATS MIPE library collection: OCIMY7_PLB cell viability assay (AID 1918987); details: OCI-MY7 myeloma viability, CellTiter-Glo ATP, 48 h; viability (% of DMSO): at 45.8 µM (top of the series); also: nearly all actives have a fitted effect of over 65% in size
Method in brief: as §1

[7] = Quantitative High-Throughput drug screen in 47 multiple myeloma cell lines against the NCATS MIPE library collection: OPM1_PLB cell viability assay (AID 1918989); also: nearly all actives have a fitted effect of over 40% in size
Method in brief: as §1

[8] = Quantitative High-Throughput drug screen in 47 multiple myeloma cell lines against the NCATS MIPE library collection: XG6_PLB cell viability assay (AID 1919865); also: nearly all actives have a fitted effect of over 40% in size
Method in brief: as §1

[9] = Quantitative High-Throughput drug screen in 47 multiple myeloma cell lines against the NCATS MIPE library collection: XG1_PLB cell viability assay (AID 1919866); also: nearly all actives have a fitted effect of over 35% in size
Method in brief: as §1

[10] = Quantitative High-Throughput drug screen in 47 multiple myeloma cell lines against the NCATS MIPE library collection: VP6_DJ cell viability assay (AID 1919867); also: nearly all actives have a fitted effect of over 40% in size
Method in brief: as §1

[11] = Quantitative High-Throughput drug screen in 47 multiple myeloma cell lines against the NCATS MIPE library collection: UTMC2_PLB cell viability assay (AID 1919868); details: CellTiter-Glo ATP luminescence, 48 h; viability (% of DMSO control): at 45.8 µM (top of the series); also: nearly all actives have a fitted effect of over 55% in size
Method in brief: as §1

[12] = Quantitative High-Throughput drug screen in 47 multiple myeloma cell lines against the NCATS MIPE library collection: PE2_PLB cell viability assay (AID 1919869); also: nearly all actives have a fitted effect of over 35% in size
Method in brief: as §1

[13] = Quantitative High-Throughput drug screen in 47 multiple myeloma cell lines against the NCATS MIPE library collection: PCM6_Riken cell viability assay (AID 1919870); also: nearly all actives have a fitted effect of over 30% in size
Method in brief: as §1

[14] = Quantitative High-Throughput drug screen in 47 multiple myeloma cell lines against the NCATS MIPE library collection: OCIMY5_PLB cell viability assay (AID 1918988); also: nearly all actives have a fitted effect of over 65% in size
Method in brief: as §1

[15] = Quantitative High-Throughput drug screen in 47 multiple myeloma cell lines against the NCATS MIPE library collection: SKMM1_PLB cell viability assay (AID 1919863); details: SKMM1 myeloma viability, CellTiter-Glo ATP, 48 h; viability: stronger effect = lower value; also: nearly all actives have a fitted effect of over 35% in size
Method in brief: as §1

[16] = Quantitative High-Throughput drug screen in 47 multiple myeloma cell lines against the NCATS MIPE library collection: U266_ATCC cell viability assay (AID 1919864); also: nearly all actives have a fitted effect of over 35% in size
Method in brief: as §1

[17] = Quantitative High-Throughput drug screen in 47 multiple myeloma cell lines against the NCATS MIPE library collection: RPMI8226_ATCC cell viability assay (AID 1919871); also: nearly all actives have a fitted effect of over 30% in size
Method in brief: as §1

[18] = Quantitative High-Throughput drug screen in 47 multiple myeloma cell lines against the NCATS MIPE library collection: OPM2_DSMZ cell viability assay (AID 1919872); also: nearly all actives have a fitted effect of over 30% in size
Method in brief: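 Viability readout: CellTiter-Glo luminescence following 5 min room-temperature incubation with reagent. Prior exposure: 48 h, 37C, humidified 5% CO2, 500 cells per well.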

[19] = Quantitative High-Throughput drug screen in 47 multiple myeloma cell lines against the NCATS MIPE library collection: LP1_DSMZ cell viability assay (AID 1918982); also: nearly all actives have a fitted effect of over 35% in size
Method in brief: as §1

Measured: Potency
Potency is read from the fitted curve at half-maximal effect.

COc1cc(N2CCC(C(N)=O)CC2)ccc1Nc1nc(N)c(Cl)c(Nc2ccccc2S(=O)(=O)C(C)C)n1
active: [1] 0.743 µM | [2] 1.18 µM | [3] 0.743 µM | [4] 0.0148 µM | [5] 2.96 µM | [6] 0.209 µM | [7] 5.9 µM | [8] 0.0935 µM | [9] 0.0935 µM | [10] 0.418 µM | [11] 0.132 µM | [12] 0.418 µM | [13] 0.833 µM

CNC(=O)c1ccc(Nc2cc(Nc3ccccc3S(=O)(=O)C(C)C)c3cc[nH]c3n2)nc1
active: [1] 13.2 µM | [3] 9.35 µM | [4] 2.35 µM | [6] 0.833 µM | [14] 4.69 µM | [7] 1.66 µM | [15] 18.7 µM | [16] 1.48 µM | [8] 0.662 µM | [9] 0.296 µM | [10] 0.526 µM | [11] 0.418 µM | [12] 1.18 µM | [13] 1.18 µM | [17] 18.7 µM | [18] 7.43 µM

C#C[C@]1(O)CC[C@@H]2[C@@H]3CCc4cc(O)ccc4[C@H]3CC[C@@]21C
active: [1] 11.8 µM | [2] 20.9 µM | [14] 7.43 µM | [7] 23.5 µM | [15] 14.8 µM | [16] 14.8 µM | [8] 4.18 µM | [9] 3.32 µM | [10] 3.32 µM | [12] 16.6 µM | [13] 14.8 µM

C#Cc1cccc(Nc2ncnc3cc(OCCOC)c(OCCO)cc23)c1
active: [1] 3.72 µM | [3] 18.7 µM | [4] 0.372 µM | [6] 1.87 µM | [14] 3.32 µM | [7] 13.2 µM | [16] 16.6 µM | [12] 1.05 µM

COc1cc2ncnc(Nc3cccc(Br)c3)c2cc1OC
active: [1] 0.0148 µM | [3] 2.96 µM | [6] 0.0372 µM | [7] 7.43 µM | [8] 0.0118 µM | [9] 0.0372 µM | [10] 0.743 µM | [12] 5.9 µM
inactive: [16]

COc1cc(C(=O)NC2CCN(C)CC2)ccc1Nc1ncc2c(n1)N(C1CCCC1)CCC(=O)N2C(C)C
active: [1] 1.05 µM | [4] 16.6 µM | [6] 14.8 µM | [14] 18.7 µM | [7] 20.9 µM | [16] 18.7 µM | [8] 4.69 µM | [9] 20.9 µM | [10] 14.8 µM | [12] 20.9 µM | [13] 18.7 µM

CN1CCCN(C(=O)c2cccc(-c3ccc(C=C4C(=O)Nc5ccc(Cl)cc54)o3)c2)CC1
active: [1] 14.8 µM | [2] 5.9 µM | [4] 6.62 µM | [14] 9.35 µM | [7] 23.5 µM | [15] 14.8 µM | [16] 18.7 µM | [9] 11.8 µM | [10] 18.7 µM | [11] 0.935 µM | [12] 23.5 µM | [13] 9.35 µM | [17] 23.5 µM

N#Cc1c(C2CCNCC2)cc(-c2c(O)cccc2OCC2CC2)nc1N
active: [1] 16.6 µM | [2] 20.9 µM | [3] 26.4 µM | [6] 2.35 µM | [14] 14.8 µM | [7] 20.9 µM | [16] 13.2 µM | [8] 1.05 µM | [9] 4.18 µM | [10] 18.7 µM | [12] 18.7 µM | [13] 8.33 µM | [17] 20.9 µM

CN(C)CC[C@H](c1ccc(Cl)cc1)c1ccccn1
inactive: [11] | [12] | [13]
active: [1] 16.6 µM

O=C(Nc1cccc(Nc2ncc(Br)c(NCCc3cnc[nH]3)n2)c1)N1CCCC1
active: [2] 14.8 µM | [19] 20.9 µM | [3] 14.8 µM | [5] 2.96 µM | [14] 14.8 µM | [7] 1.87 µM | [15] 23.5 µM | [16] 16.6 µM | [9] 0.372 µM | [10] 2.64 µM | [12] 2.96 µM | [13] 3.32 µM | [17] 18.7 µM | [18] 4.18 µM
inactive: [4]

CCOc1cc2ncc(C#N)c(Nc3ccc(OCc4ccccn4)c(Cl)c3)c2cc1NC(=O)C=CCN(C)C
active: [1] 0.526 µM | [3] 13.2 µM | [4] 0.469 µM | [5] 10.5 µM | [6] 0.0526 µM | [16] 13.2 µM | [8] 0.0187 µM | [9] 0.132 µM | [10] 1.18 µM | [11] 0.209 µM | [12] 5.26 µM | [13] 0.332 µM

COc1cc2c(cc1OC)[C@@H]1C(=O)c3ccc4c(c3O[C@@H]1CO2)C=CC(C)(C)O4
active: [1] 2.96 µM | [19] 0.0296 µM | [3] 0.418 µM | [4] 0.0264 µM | [5] 23.5 µM | [6] 0.418 µM | [14] 0.148 µM | [7] 10.5 µM | [15] 13.2 µM | [8] 0.105 µM | [9] 6.62 µM | [10] 0.0418 µM | [11] 0.418 µM | [12] 7.43 µM | [13] 7.43 µM
